Laboratory results published in PubChem BioAssay AID504411 (The Scripps Research Institute Molecular Screening Center, 2011).
Among all 340,000 compounds or so, about 200 (0.059%) were called active. Cut-off read from the data, not from the text of the source: active = inhibition above about 34%; inactive = the rest. This excerpt belongs to a sample that is enriched for actives.

Target: Diacylglycerol lipase-beta (Homo sapiens) (UniProt Q8NCG7)
Assay: inhibition of human DAGLB hydrolase activity – biochemical, fluorescence, HTS, primary screen (AID 504411);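 note: 0% = enzyme with vehicle and 100% = wells lacking enzyme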
Settings: HEK293T DAGLB membrane lysate, EnzChek fluorogenic substrate; at 5.17 µM; stronger effect = higher value

Chain of Diacylglycerol lipase-beta (Homo sapiens) (Q8NCG7 whole entry, looked up): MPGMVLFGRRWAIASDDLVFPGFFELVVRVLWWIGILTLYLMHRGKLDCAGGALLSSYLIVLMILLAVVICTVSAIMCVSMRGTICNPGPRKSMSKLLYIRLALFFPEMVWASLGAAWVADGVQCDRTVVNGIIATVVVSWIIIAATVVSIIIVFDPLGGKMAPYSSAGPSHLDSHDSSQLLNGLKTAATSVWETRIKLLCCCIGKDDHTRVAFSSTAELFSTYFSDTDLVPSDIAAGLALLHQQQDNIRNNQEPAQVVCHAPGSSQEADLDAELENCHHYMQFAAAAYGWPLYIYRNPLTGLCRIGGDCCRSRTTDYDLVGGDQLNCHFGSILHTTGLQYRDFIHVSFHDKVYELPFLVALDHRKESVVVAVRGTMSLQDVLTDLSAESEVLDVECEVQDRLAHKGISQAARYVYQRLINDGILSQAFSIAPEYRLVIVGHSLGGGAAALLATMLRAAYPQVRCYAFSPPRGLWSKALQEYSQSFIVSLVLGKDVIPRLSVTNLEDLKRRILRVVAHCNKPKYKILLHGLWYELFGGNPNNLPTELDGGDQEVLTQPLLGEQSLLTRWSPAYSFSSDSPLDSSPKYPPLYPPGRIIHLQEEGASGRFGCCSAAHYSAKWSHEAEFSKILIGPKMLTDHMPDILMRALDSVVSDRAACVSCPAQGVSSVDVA

| Structure (SMILES) | inhibition |
| --- | --- |
| CSCCC(=O)N1CCCC(CNC(=O)c2ccccc2Cl)C1 (configuration not stated) | -3.33% (inactive) |
| COc1ccc(CNC(=O)C(=O)N2CCC3(CC2)OCCN3S(=O)(=O)c2ccc(C)cc2)cc1 | -1.66% (inactive) |
| C=CCNC(=S)N1CCN(CCN=Cc2c(C)[nH]n(-c3ccc([N+](=O)[O-])cc3)c2=O)CC1 | 1.77% (inactive) |
| O=[N+]([O-])c1cc(S(=O)(=O)CCCN2CCOCC2)ccc1F | -0.41% (inactive) |
| O=C(c1ccc(=O)[nH]c1)N(Cc1ccco1)C1(C(=O)NC2CCCCC2)CCCCC1 | -1.49% (inactive) |
| O=C(NCCCN1CCOCC1)c1cnn2c(-c3ccccc3)cc(-c3ccccc3)nc12 | 1.48% (inactive) |
| Cc1cccc(Nc2nc3c(S(=O)(=O)c4ccccc4)nnn3c3ccccc23)c1C | 0.26% (inactive) |
| Cc1ccc(S(=O)(=O)N2[C@@H](c3ccc(Br)cc3)C(C(=O)O)=C[C@H]2CC2CCCC2)cc1 | 7.5% (inactive) |
| CCOc1ccc(C(O)Cn2c(=N)n(CCN3CCCCC3)c3ccccc32)cc1 (configuration not stated) | -2.39% (inactive) |
| CCOC(=O)C1CSC(CC(=O)Nc2ccc(OCC)cc2)C(=O)N1 (configuration not stated) | 0.21% (inactive) |
| Nc1ccc(Cl)c(S(=O)(=O)Nc2ccccc2Cl)c1 | 2.95% (inactive) |
| C/C(=N\OCC(=O)Nc1ccc(Br)cc1)c1cccs1 | -7.81% (inactive) |
| CC(=O)c1ccc(S(=O)(=O)N2CCC(Oc3ccc(-n4cnnn4)cc3)CC2)cc1 | -1.2% (inactive) |
| COc1ccc(C(=O)NCc2ccc(C)cc2)cc1S(=O)(=O)N1CCCC1 | -0.31% (inactive) |
| CCN1CCN(CC(=O)c2cc(OC)c(OC)c(OC)c2)CC1 | -1.97% (inactive) |
| CCOC(=O)N1CCC(O)(c2cc(C)c(C)cc2C)CC1 | -4.76% (inactive) |
| Cc1ccc(/C=N/NC(=O)COc2ccccc2-c2ccccc2)cc1 | -8.44% (inactive) |
| Cc1cc(F)ccc1S(=O)(=O)Nc1ncnc2scc(-c3ccc(F)cc3)c12 | 11% (inactive) |
| Cc1ccccc1CSc1nnc(Cn2c(=O)sc3ccccc32)n1C | 0.6% (inactive) |
| Cc1ccc(Cl)c(NC(=O)CN(C)CC(=O)Nc2ccc(F)c(F)c2F)c1Cl | 2.92% (inactive) |
| CCCCCCn1c(=O)n2n(c1=O)C[C@]1(OC(=O)NCc3ccc(OC)c(OC)c3)CN(S(=O)(=O)c3ccc(C)cc3)C[C@]1(O)C2 | 1.56% (inactive) |

| Structure (SMILES) | inhibition |
| --- | --- |
| CCOc1ccccc1OCCCNCc1ccccc1 | -2.73% (inactive) |
| O=C(NNc1c2ccccc2nc2ccccc12)c1cc2ccccc2cc1O | 64% (active) |
| N#CC(Cc1cc2ccccc2n1S(=O)(=O)c1ccccc1)OCc1ccccc1 (configuration not stated) | -8.05% (inactive) |
| CCN(CC(=O)NCc1cccs1)C(=O)c1cccc(S(=O)(=O)Nc2ccccc2OC)c1 | 0.52% (inactive) |
| COC(=O)c1cccc(NS(C)(=O)=O)c1 | -0.97% (inactive) |
| O=C(O)c1ccccc1-c1ccccc1C(=O)Nc1ccccc1Br | 0.09% (inactive) |
| CCOc1nnc(C)c2c(C)n(-c3cccc(Cl)c3)nc12 | -5.36% (inactive) |
| CCCNC(=O)CN(Cc1ccccc1F)S(=O)(=O)c1ccc(C)cc1 | 1.71% (inactive) |
| O=c1[nH]c(=O)n(Cc2ccco2)c2c1C(C(F)(F)F)(C(F)(F)F)N=C(c1ccco1)N2 | -0.13% (inactive) |
| CCOC(=O)C1CN(S(=O)(=O)c2ccc(F)cc2)C1 | -3.17% (inactive) |
| O=C1N(c2ccc(Cl)cc2)C(c2ccc(Cl)cc2)N2CCCN12 (configuration not stated) | -1.46% (inactive) |
| CCCN1C(=O)C(NS(=O)(=O)c2ccc(N)cc2)(C(F)(F)F)C(C(=O)OC)=C1C (configuration not stated) | 0.93% (inactive) |
| CCCCn1c(N)c(N(CC(C)C)C(=O)C2CSC3(C)CCC(=O)N23)c(=O)[nH]c1=O (configuration not stated) | 0.2% (inactive) |
| NC(N)=Nc1nc2ccc(Br)cc2c(=O)[nH]1 | -0.46% (inactive) |
| CCc1c(C)sc(NC(=O)OC)c1C(=O)N1CCOCC1 | -2.33% (inactive) |
| C=CCN(C(=O)Cn1ncc2c1-c1cc(C)ccc1OC2)c1ccccc1 | -2.66% (inactive) |
| CC(=O)N1CCc2ccc(N)cc21 | -0.55% (inactive) |
| CCOCCCNC(=O)c1cc2c(=O)n3ccccc3nc2s1 | 1.17% (inactive) |
| COCCCN1C(=O)C(CC(=O)NCc2cccs2)CC(C(=O)N2CCOCC2)=C1C (configuration not stated) | -1.14% (inactive) |
| C=CCn1nc(-c2ccccc2)c2c(C)onc2c1=O | -0.48% (inactive) |
| O=C1CCCN1CCCNC(=S)Nc1ccc(F)c(Cl)c1 | 0.01% (inactive) |

| Structure (SMILES) | inhibition |
| --- | --- |
| Cc1ccc(-c2nn(C(C)(C)C)c3ncnc(N)c23)cc1 | -2.33% (inactive) |
| Cc1cc(NC(=O)Nc2c[nH]c(=O)[nH]c2=O)ccc1Br | -0.76% (inactive) |
| COCCNC(=O)CCCN1C(=O)c2ccccc2Sc2ncccc21 | 0.34% (inactive) |
| CCCN(CCC)S(=O)(=O)c1ccc(C(=O)N2CC3CCC(CC3)C2)cc1 | -8.08% (inactive) |
| CN(c1ccc(OCC(=O)OCC(=O)Nc2cccc([N+](=O)[O-])c2)cc1)S(=O)(=O)c1ccc(F)cc1 | -2.67% (inactive) |
| O=C(NNC(=O)c1ccccc1O)c1ccccc1O | 3.19% (inactive) |
| O=C(Cn1ncc2c3ccccc3n(Cc3ccccc3)c2c1=O)NCCCN1CCOCC1 | -2.32% (inactive) |
| O=C(CCCN=C1NS(=O)(=O)c2ccccc21)OCC(=O)c1ccc(F)c(F)c1 | 1.93% (inactive) |
| COC(=O)c1ccccc1NS(=O)(=O)c1ccc2[nH]c(=O)[nH]c2c1 | -1.28% (inactive) |
| COc1ccccc1C(=O)NC(=O)COC(=O)C1CC1 | 3.34% (inactive) |
| CC(C)c1ccc2c(c1)c(SC(C)(C)C)c(CC(C)(C)C(=O)O)n2Cc1ccc(Cl)cc1 | 1.23% (inactive) |
| COc1cc(CCC(=O)N2CCN(c3ccccc3Cl)CC2)cc(OC)c1OC | -2.89% (inactive) |
| O=c1oc(-c2ccccc2NS(=O)(=O)c2ccc(Cl)cc2)nc2ccccc12 | 6.09% (inactive) |
| Cc1nc(NC(=O)c2ccc3c(c2)OCCO3)ccc1Br | -9.56% (inactive) |
| Cc1ccc(N2CC(C(=O)N3CCC4(CC3)CC(=O)c3ccccc3O4)CC2=O)cc1C (configuration not stated) | -0.05% (inactive) |
| Cn1c(-c2ccc(C(=O)c3ccccc3)s2)nc2ccccc21 | -0.73% (inactive) |
| CC1Cc2ccccc2N1C(=O)c1cc2sccc2n1Cc1ccccc1 (configuration not stated) | -8.28% (inactive) |
| O=C(/C=C/c1ccc(Cl)cc1)NCCCn1ccnc1 | -2.05% (inactive) |
| COc1cc(NC(=O)CCS(=O)(=O)c2ccc3c(c2)oc(=O)n3C)cc(OC)c1 | -2.39% (inactive) |
| CCN(CC(=O)Nc1ccc(NC(C)=O)cc1)C(=O)CSC(=S)N1CCCC1 | -0.87% (inactive) |
